Experimental data from PubChem BioAssay (NCI).
The panel holds about 83,000 compounds, 20% with a hit somewhere; the sample as a whole holds those more often.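 Each cell line was grown in a 96-well plate and treated with one concentration of compound for 48 hours. Values below 10 were considered active.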 A number with no mark means an inactive call. Activity calls are given as the source filed them.

How the values were obtained:
Assay in all cases: NCI-60 one-dose screen, 48 h (100 = growth as untreated, 0 = no growth, -100 = all killed)
Details in all cases: 10 µM unless noted
[1] = system: HCT-15 colon
[2] = system: HT29 colon
[3] = system: SNB-75 CNS
[4] = system: SNB-19 CNS
[5] = system: U251 CNS
[6] = system: PC-3 prostate
[7] = system: SK-MEL-5 melanoma
[8] = system: UACC-62 melanoma
[9] = system: LOX IMVI melanoma
[10] = system: SK-MEL-28 melanoma

Structure (SMILES) | growth [1] | growth [2] | growth [3] [%] | growth [4] | growth [5] | growth [6] | growth [7] | growth [8] | growth [9] | growth [10]
CCOC(=O)c1ccc(N/C=C/C(=O)c2ccccc2)cc1 | 86.2% | 103% | 97 | 92.1% | 99.7% | 95.7% | 99.4% | 87.5% | 96.3% | 97.2%
O=C(COc1cccc2cccnc12)Nc1ccc(C(=O)/C=C/c2ccc(Cl)cc2)cc1 | 70% | 86.5% | 96 | 87.2% | 92.2% | 89.2% | 83.7% | 72.6% | 47.5% | 101%
CCN1C(=O)N(CC)C2SC(N/N=C/c3ccccc3F)=NC21 (stereo not given) | 16.2% | 0.675% (active) | 21.5 | 24.6% | 16.4% | 29.8% | 11.1% | 37.6% | 15.6% | 54.8%
CC[C@H](C)[C@H]1NC(=O)[C@@H]([C@H](O)C(C)C)NC(=O)[C@@H](C)N(C)C(=O)[C@H](C)N(C)C(=O)[C@H](CC(C)C)NC(=O)[C@H](CC(C)C)N(C)C(=O)[C@H](C)N(C)C1=O | 1.74% (active) | 3.09% (active) | 11.2 | 5.15% (active) | 1.21% (active) | 5.5% (active) | -12.4% (active) | -3.83% (active) | -1.35% (active) | -9.11% (active)
CC(c1ccccc1)N1C(=O)/C(=C/c2csc(C#N)n2)SC1=S (stereo not given) | 76.1% | 106% | 85.4 | 93.7% | 94.1% | 90.5% | 96.9% | 85.4% | 39.8% | 93.5%
COc1ccc(CCN2C(=O)/C(=C/c3nc(CO)cs3)SC2=S)cc1 | 51.2% | 103% | 73.1 | 91.7% | 91.9% | 74% | 98.1% | 79.7% | 30.8% | 97.2%
O=C1/C(=C/c2ccccc2[N+](=O)[O-])Oc2ccc(O)cc21 | -31.4% (active) | -23.7% (active) | 54.2 | 79.3% | 56.9% | 57.1% | 90.8% | 37.1% | -46.2% (active) | 43.3%
Clc1ccc(-c2nc3ccc(/C(=N\N=C\c4ccccc4)c4ccccc4)cc3[nH]2)cc1 | 72% | 71.7% | 113 | 93.8% | 88.4% | 62.2% | 86.7% | 88.8% | 84.6% | 90.6%
CC1CCc2c(sc3nc(SCC(=O)N/N=C/c4cccc(O)c4O)n(-c4ccccc4)c(=O)c23)C1 (stereo not given) | 85.6% | 105% | 99.2 | 98.1% | 90.9% | 76.8% | 94.1% | 84% | 60.4% | 78.4%
CN(c1ccc(Cl)cc1)S(=O)(=O)c1ccc(-c2cnc(C3CC3)o2)cc1 | 15.6% | 15% | 43 | 44.4% | 32.3% | 22.3% | 10.2% | 37.3% | 12.9% | 65.2%
IP(CCCSc1n(Cc2ccc3ccccc3c2)c(-c2ccccc2)c(-c2ccccc2)[n+]1Cc1ccc2ccccc2c1)(c1ccccc1)(c1ccccc1)c1ccccc1 | 94.5% | 2.7% (active) | 43 | 16.6% | 10.3% | 32.1% | 67.6% | 26.6% | 8% (active) | 32.8%
COc1ccc(-c2cc(-c3cccc4ccccc34)n3c(n2)nc2ccccc23)cc1 | 42.8% | 33.8% | 35.5 | 39.9% | 33.1% | 35.8% | 30.4% | 33.7% | 45.7% | 70.2%
COC1=C(c2ccccc2)C(=O)C(OC)=C(c2ccccc2)C1=O | 97.6% | 95% | 56 | 101% | 91.6% | 96.2% | 103% | 97.1% | 95.2% | 117%
Fc1ccccc1/C=C(/C1=NCCN1)n1cnc2ccccc21 | 93% | 112% | 92.2 | 97.6% | 101% | 95.7% | 106% | 94.9% | 90.3% | 95.3%
O=C1Nc2ccc(Cl)cc2/C1=C/c1ccc(OCc2ccc(F)cc2)cc1 | 87.8% | 99.4% | 89.7 | 99.1% | 95.4% | 93.6% | 105% | 90.8% | 92.8% | 96.3%
COc1ccc(-c2cc(-c3ccc(Cl)cc3)nc3nc(N)nn23)cc1 | 90.2% | 99.5% | 104 | 91.5% | 91% | 106% | 93.6% | 92.8% | 105% | 116%
CC(C)Sc1nc(NC2CC2)c(C#N)c(-c2ccccc2)n1 | 92.4% | 91.1% | 34.7 | 90% | 85.1% | 92.5% | 100% | 87.6% | 67.9% | 98.7%
CC1(C)CC[C@]2(C(=O)O)CC[C@]3(C)C(=CCC4[C@@]5(C)C[C@@H](O)[C@@H]6OC(c7ccccc7O)OC[C@@]6(C)C5CC[C@]43C)C2C1 (stereo not given in full) | 29.8% | 44.1% | 72.6 | 59.2% | 28.6% | 62.9% | 63.4% | 82.4% | 27% | 84.7%
COc1ccc(NC(=O)Cn2cc(CN3C(=O)c4ccc([N+](=O)[O-])cc4C3=O)nn2)cc1 | 98.2% | 109% | 73.9 | 93.6% | 100% | 98.6% | 102% | 91.3% | 97.7% | 110%
O=C1c2cc(Br)ccc2-n2c1nc1cc(Br)ccc1c2=O | 64.8% | 74.3% | 68.3 | 84.6% | 91.9% | 60.9% | 60.6% | 85.7% | 63.9% | 88.9%
CCC(CC)n1c(=O)c(SC2=NC3C(NN2)N(CC)C(=O)N3CC)c(C(=O)O)c2ccccc21 (stereo not given) | 14.2% | 2.44% (active) | 39.6 | 35.2% | 14.8% | 23.9% | 6.37% (active) | 22.5% | 23% | 65.4%
CNC(=O)c1cc(Oc2ccc3nc(NC(=O)c4ccc(CN5CCCN(C)CC5)c(C(F)(F)F)c4)sc3c2)ccn1 | -21.4% (active) | -75.5% (active) | 47.5 | 7.5% (active) | 1.82% (active) | 22.2% | -59.9% (active) | -7.16% (active) | -81.9% (active) | -74% (active)
Cc1cc(C(=O)Nc2ccc(SC#N)cc2)c(C)o1 | 82.1% | 106% | 104 | 90.7% | 76% | 73.9% | 99.6% | 93.1% | -41.2% (active) | 104%
C=CCn1c(SCC(=O)Nc2cccc(C(=O)/C=C/c3ccc(Br)cc3)c2)nc2ccccc2c1=O | 76.3% | 83.9% | 61.8 | 76.8% | 74.6% | 79.4% | 98.4% | 73.4% | 74.8% | 98.2%
